The text below walks through data of PubChem BioAssay.

A number with no mark means an inactive call. The rule behind the calls is not given here.

Chain of Pantothenate synthetase (Mycobacterium tuberculosis (strain ATCC 25618 / H37Rv)) (P9WIL5 whole entry, looked up): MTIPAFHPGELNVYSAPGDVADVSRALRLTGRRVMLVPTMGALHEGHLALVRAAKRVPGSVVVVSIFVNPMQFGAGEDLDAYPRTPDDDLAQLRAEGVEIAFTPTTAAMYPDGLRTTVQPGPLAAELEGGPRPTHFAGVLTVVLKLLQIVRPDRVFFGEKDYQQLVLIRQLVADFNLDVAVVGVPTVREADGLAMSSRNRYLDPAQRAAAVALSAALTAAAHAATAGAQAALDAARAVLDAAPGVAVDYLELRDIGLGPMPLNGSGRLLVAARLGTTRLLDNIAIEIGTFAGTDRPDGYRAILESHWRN

This assay concerns the target Pantothenate synthetase (Mycobacterium tuberculosis (strain ATCC 25618 / H37Rv)) (UniProt P9WIL5). Nature of the assay: Recombinant Mtb pantothenate synthetase (PanC) inhibitors, coupled enzyme, confirmatory (AID 375).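 Note: 0% = full reaction with vehicle and 100% = no enzyme background.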 The following applies: coupled enzyme assay; at 10 µM, stronger effect = higher value.
A word on the inhibition: it is the share of the control response that was lost under treatment. Take `CCOC(=O)c1ccccc1NC(=O)CSc1nnc(COc2ccccc2C)n1C`: the inhibition was 2%. The result for `O=C(NC1CCN(Cc2nnnn2CCc2ccccc2)CC1)c1ccccc1F` reads 3%; that for `CC(C)c1cc(C(=O)Nc2cccnc2)no1`, 3%. As to `CCOC(=O)C1=C(C)NC(=O)NC1c1ccc(OCCO)c(OC)c1` (stereo not given), the inhibition was 0%. Under `CCc1nc(N)c(C#N)c(-c2ccc(OC)c(OC)c2)c1C` stands 2%; under `O=C(COn1nnc2ccc(C(F)(F)F)cc21)Nc1nnc(-c2ccccc2)o1`, 0%; under `CCCCCCNC(=O)c1c(N)n(/N=C/c2ccco2)c2nc3ccccc3nc12`, 5%.

On to `CC(=O)C(Sc1ncnc2c1nnn2-c1ccc(F)cc1)C(=O)N(C)C` (stereo not given), for which the inhibition is 0%. Under `COC(=O)CC1C(=O)NCCN1C(=O)NC1CCCCC1` (stereo not given) stands 1%; under `CCn1nnc(-c2ccccc2NC(=O)c2ccc(-n3cnnn3)cc2)n1`, 9%. Under `C[C@@H]1C[C@H]2[C@@H]3C[C@H](F)C4=CC(=O)C=C[C@]4(C)[C@@]3(F)[C@@H](O)C[C@]2(C)[C@@]1(O)C(=O)COC(=O)C(C)(C)C` stands 0%. Under `C=CCNC(=O)c1cc(-c2ccccc2O)on1` stands 0%; under `COc1ccc(OC)c(S(=O)(=O)N2CCC(C(=O)NCC3CCCO3)CC2)c1` (stereo not given), 7%; under `CCOCCCNC(=O)C(c1ccc(C)cc1)N(Cc1ccc2c(c1)OCO2)C(=O)c1cnccn1` (stereo not given), 0%. With `CN1CCN(c2nc3c(c(=O)[nH]c(=O)n3C)n2CCOc2ccccc2)CC1`, the inhibition is 0%. Turning to `Cc1cc(C)n(-c2nnc(C)n2/N=C/c2ccccc2F)n1`, the inhibition is 9%.

With `CC(C)OCCCNC(=O)c1cc2c(s1)CS(=O)(=O)C2`, the inhibition was 0%. As to `O=C(Cn1nnc(-c2ccccc2)n1)Nc1ccccc1N1CCOCC1`, the inhibition is 0%. The result for `CC(=O)N1CCc2cc(S(=O)(=O)CCC(=O)N3CCN(C(=O)c4ccco4)CC3)ccc21` reads 6%; that for `CCOC(=O)c1cc2oc(C)cc2n1CC(=O)OC1CCCCC1`, 1%.

In the case of `N#CC1=C(N)N(c2ccccc2)C(c2ccco2)C1(C#N)C#N` (stereo not given), the inhibition is 2%. Consider `Cc1nc2nc(Cc3ccccc3)[nH]n2c(=O)c1Cc1ccccc1`, for which the inhibition is 5%. Regarding `NC(=O)N1c2ccccc2C=Cc2ccccc21`, the inhibition was 0%. The result for `O=C(NCc1ccco1)c1csc(Nc2ccccc2Cl)n1` reads 0%. The result for `CC(C)(C)c1ccccc1NC(=O)c1cccnc1` reads 10%; that for `C=CCNC(=O)CN(c1cccc(Br)c1)S(C)(=O)=O`, 0%; that for `CCOC(=O)C1CCCN(C(=O)c2ccc(CS(=O)(=O)c3ccc(Br)cc3)o2)C1` (stereo not given), 4%. Under `CCOC(=O)c1c(C)oc2c1c(C(c1ccncc1)N1CCOCC1)c(O)c1ccccc12` (stereo not given) stands 0%; under `COC(=O)Cn1c(CCS(=O)(=O)c2ccc(C)cc2)nc2ccccc21`, 1%; under `Cc1ccc(OCC(O)CN2C(=O)NC(C)(C)C2=O)cc1C` (stereo not given), 2%. For the molecule `O=C(CSc1nnc(-c2cccs2)o1)N1CCOCC1`, the inhibition is 0%.

Take `COc1ccc(S(=O)(=O)NCC(=O)N(CC(=O)NCC2CCCO2)c2ccccc2C)cc1` (stereo not given): the inhibition is 8%.

Regarding `O=C(CN1CCCCCC1)OCCN=C1NS(=O)(=O)c2ccccc21`, the inhibition is 0%. Turning to `O=C1C2CC=C(Cl)CC2C(=O)N1CNc1ccccn1` (stereo not given), the inhibition was 0%. Under `NC(=O)SCC(=O)Nc1cccc(Cl)c1` stands 1%.

Take `CCN(CC)S(=O)(=O)c1ccc(C(=O)Oc2ccc3c(c2)OCO3)cc1`: the inhibition was 2%. Consider `Cc1oc(-c2ccccc2)cc1C(N)=O`, for which the inhibition was 0%. Under `Clc1ccccc1OCc1nn2c(-c3ccncc3)nnc2s1` stands 0%; under `CCCCOc1ccc(-c2nnn(CC(=O)NCc3ccco3)n2)cc1`, 0%; under `CC(C)(C)c1ccc(O)c(N)c1`, 2%.
